This excerpt belongs to a sample that is enriched for hits.
Bm FixLJ act: activators of Burkholderia fixLJ two-component system. B. multivorans fixK-promoter GFP reporter, 18 h; stronger effect = higher value. z-score (concentration not given with the values). 29,000 tested, 0.3% active. AID 1918990;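 active means replicate mean overnight rise in green fluorescent reporter signal, 3 or more SD over negative controls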
* marks the source's active call; other numbers are inactive results.

For Cc1ccc(S(N)(=O)=O)cc1C(=O)NC1COC2(CCCCC2)C1 (stereo not given) the results were Bm FixLJ act -1.4.
Cc1ccccc1NC(=O)CCS(=O)(=O)c1cc(Br)cc2c1N(C(=O)C1CC1)CC2 was read as Bm FixLJ act 0.43.
For CCOc1cc(C(c2c(C)[nH]n(-c3ccccc3)c2=O)c2c(C)[nH]n(-c3ccccc3)c2=O)ccc1O the results were Bm FixLJ act 3.3*.
Screening Cc1ccccc1C(=O)Nc1cccc(OCc2cc(=O)n3c(C)csc3n2)c1 returned Bm FixLJ act -0.23.
For Cc1ccccc1Cn1c2ccccc2c2cnn(CC(=O)NC3CCCCCC3)c(=O)c21 the results were Bm FixLJ act -1.2.
Screening CCc1ccc2ncc3c(-c4ccccc4)nn(-c4ccccc4)c3c2c1 returned Bm FixLJ act 3.3*.
`COc1ccc(C2=C(N3CCN(c4cc(C)ccc4C)CC3)c3ccccc3C2=O)cc1` gave Bm FixLJ act -0.78.
`Cc1ccc(-c2nn(-c3ccccc3)c3c2cnc2ccccc23)cc1C` gave Bm FixLJ act -2.4.
CN(CC(=O)NC1COCCC1Oc1cccc(F)c1)C1CCCC1 (stereo not given) was read as Bm FixLJ act -0.68.
Screening O=C(Cn1ncc2c3ccccc3n(Cc3ccc(F)cc3)c2c1=O)NCc1cccs1 returned Bm FixLJ act -0.7.
CCOC(=O)C1=C(C)NC(C)=C(C(=O)OC)C1c1cccc([N+](=O)[O-])c1 (stereo not given) was read as Bm FixLJ act -1.4.
`Cc1ccc2nc(-c3ccc(NC(=O)C(F)(F)F)cc3)sc2c1` gave Bm FixLJ act -2.5.
Screening CNc1nc(N2CCN(CC(=O)N3CCCCC3)CC2)ncc1F returned Bm FixLJ act -0.7.
Cc1cc(/C=C/c2ccc3cc(N(C)C)ccc3[n+]2C)c(C)n1-c1ccccc1 was read as Bm FixLJ act 4*.
For COc1ncccc1C(=O)N1CC(O)C(Cc2cnccn2)C1 (stereo not given) the results were Bm FixLJ act 0.66.
For COCC1(N(C)C(=O)Nc2ccc(-c3nc4ccccc4[nH]3)cc2)CC1 the results were Bm FixLJ act -0.64.
For CC(C)c1nnc(C(C)NC(=O)c2cc(-c3cccn3C)n[nH]2)o1 (stereo not given) the results were Bm FixLJ act 0.18.
`CCCCN(CC)CCCNC(=O)Cn1ncc2c3ccccc3n(Cc3ccc(F)cc3)c2c1=O` gave Bm FixLJ act -3.4.
Screening CCCCN(CCCNC(=O)c1cc(Nc2cccc(SC)c2)nc2ccccc12)Cc1ccccc1 returned Bm FixLJ act 3.2*.
COCCc1noc(CN(C)C(=O)Nc2c(C)nn(C)c2C)n1 was read as Bm FixLJ act 0.88.
`N#C/C(=C\c1ccc(-c2ccccc2C(=O)O)o1)c1nc2ccccc2[nH]1` gave Bm FixLJ act -1.6.
Screening Cc1cccc(C2=Nc3ccccc3N=C(c3cc(Cl)ccc3O)C2)c1 returned Bm FixLJ act 1.4.
`O=C(Cn1ncc2c3ccccc3n(Cc3ccccc3)c2c1=O)NCc1cccs1` gave Bm FixLJ act -0.73.
O=C(NCc1nnc2n1CCCC2)C1COc2ccccc2C1 (stereo not given) was read as Bm FixLJ act -0.69.
For COc1ccc(C(=O)Nc2cc(-c3nc4ccccc4s3)ccc2OC)cc1 the results were Bm FixLJ act 0.46.
For Cc1[nH]n(-c2ccccc2)c(=O)c1C(c1cc(Cl)ccc1O)c1c(C)[nH]n(-c2ccccc2)c1=O the results were Bm FixLJ act -4.3.
`CC(C)CCN1CC2(CCCN(C(=O)c3ccnn3C)C2)CCC1=O` (stereo not given) gave Bm FixLJ act -0.22.
`Cc1cccnc1CNC(=O)N(C)CCc1c(C)n[nH]c1C` gave Bm FixLJ act -0.4.
For O=C(O)c1ccc(NC(=O)c2cn(-c3ccccc3)nc2-c2ccc(Br)cc2)cc1 the results were Bm FixLJ act -0.52.
Cc1ccc(-c2cc(C(=O)NC3CC(c4nnc(CO)n4C)C3)[nH]n2)cc1 (stereo not given) was read as Bm FixLJ act -4.
`Cc1cccc(C)c1NC(=O)Cn1c(=O)n(Cc2ccc(C(=O)NCc3ccco3)cc2)c(=O)c2sccc21` gave Bm FixLJ act -4.4.
For CN(Cc1ccccc1)C(=O)Cn1ncc2c3ccccc3n(Cc3cccc(Cl)c3)c2c1=O the results were Bm FixLJ act 5.5*.
For C#CCOc1ccc(C2C(C(=O)OC)=C(C)NC3=C2C(=O)c2ccccc23)cc1OCC (stereo not given) the results were Bm FixLJ act 3.7*.
`O=S(=O)(c1ccccc1)c1nc(-c2ccccc2Cl)oc1N1CCCCCC1` gave Bm FixLJ act 3.2*.
For COCC(=O)N1CCC(C(=O)N2CCN(c3ccc(C(C)=O)cc3)CC2)CC1 the results were Bm FixLJ act -1.1.
Screening COCc1noc(CNC(=O)c2ccc(N(C)S(C)(=O)=O)cc2)n1 returned Bm FixLJ act 3*.
Screening COc1ccc(OCC2CCCN(C(=O)C3CCN(C(C)=O)CC3)C2)cc1 (stereo not given) returned Bm FixLJ act 2.1.
Screening Cc1cc(C)n(CC(=O)N2CC3COC[C@]3(C(=O)N3CC(C)OC(C)C3)C2)n1 (stereo not given in full) returned Bm FixLJ act -2.1.
For Cc1cc(N2CCC(CNC(=O)CC3C(=O)N(C)C(=O)N3C)CC2)cc(C)n1 (stereo not given) the results were Bm FixLJ act -0.24.
For COc1ccccc1C(=O)Nc1cccc(OCc2cc(=O)n3c(C)csc3n2)c1 the results were Bm FixLJ act -1.6.
